Measured values published in PubChem BioAssay AID743480 (Broad Institute, 2014).
The other results are listed elsewhere or left out. Values without a mark were called inactive.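 How the source made its calls: active means compounds whose fitted half-maximal signal-loss concentration is at most twice their highest valid dose; inconclusive means flat curve with 30 to 70% signal loss, or poor fit; inactive means the rest.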

Assay: cytotoxicity in HepG2 cells, dose response, cytotoxicity control, cell-based, CellTiter-Glo luminescence, cherry-pick, set 4 (AID 743480)
Conditions: HepG2 viability, ATP luminescence, 72 h; series mostly up to 26 µM; activity change, negative = cytotoxicity: at the top concentration

Row | Compound | activity change, negative = cytotoxicity [unspecified]
1 | C=CCNC(=O)c1ccccc1NC(=O)c1ccc(Cl)c(S(=O)(=O)Nc2cccc(C)c2C)c1 | 13
2 | COc1ccc(Cn2c(-c3ccc(Cl)cc3)c[n+]3ccccc23)cc1 | 9.96
3 | CC[C@H]1OC(=O)[C@H](C)[C@@H](O[C@H]2C[C@@](C)(OC)[C@@H](O)[C@H](C)O2)[C@H](C)[C@@H](O[C@@H]2O[C@H](C)C[C@H](N(C)C)[C@H]2O)[C@](C)(O)C[C@@H](C)[C@@H]2N[C@@H](COCCOC)O[C@H]([C@H]2C)[C@]1(C)O | 23.7
